Compound activity: PubChem BioAssay, Broad Institute
CaV13 FRET inh: Disruptors of the CACNA1D IQ motif to Ca2+-dependent inactivation inhibitor domain association, primary screening, Förster resonance energy transfer in intact living … | HEK cells, CFP/YFP FRET ICDI-IQ, plate reader, 10 min; percent FRET-ratio fall versus neutral wells | inhibition, % at 12.3 µM | actives 0.098% (n = 340,000) | AID 743397;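 active = mean replicate inhibition of at least 30% and at least 1% of replicates passing that level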
ERAP1 HTS inh: human ERAP1 aminopeptidase inhibitors, primary screen, biochemical, single point, plate reader; Endoplasmic reticulum aminopeptidase 1 (Homo sapiens), Q9NZ08; recombinant ERAP1, Leu-AMC fluorescence, 60 min; inhibition, % at 10.7 µM; actives 0.15% (n = 340,000); AID 652197, 2013;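 active = mean replicate inhibition of at least 30%, or all replicates individually reaching that 30% level; inactive = mean below 30% and not every replicate reaching it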
Target sequence (Q9NZ08 whole entry, looked up): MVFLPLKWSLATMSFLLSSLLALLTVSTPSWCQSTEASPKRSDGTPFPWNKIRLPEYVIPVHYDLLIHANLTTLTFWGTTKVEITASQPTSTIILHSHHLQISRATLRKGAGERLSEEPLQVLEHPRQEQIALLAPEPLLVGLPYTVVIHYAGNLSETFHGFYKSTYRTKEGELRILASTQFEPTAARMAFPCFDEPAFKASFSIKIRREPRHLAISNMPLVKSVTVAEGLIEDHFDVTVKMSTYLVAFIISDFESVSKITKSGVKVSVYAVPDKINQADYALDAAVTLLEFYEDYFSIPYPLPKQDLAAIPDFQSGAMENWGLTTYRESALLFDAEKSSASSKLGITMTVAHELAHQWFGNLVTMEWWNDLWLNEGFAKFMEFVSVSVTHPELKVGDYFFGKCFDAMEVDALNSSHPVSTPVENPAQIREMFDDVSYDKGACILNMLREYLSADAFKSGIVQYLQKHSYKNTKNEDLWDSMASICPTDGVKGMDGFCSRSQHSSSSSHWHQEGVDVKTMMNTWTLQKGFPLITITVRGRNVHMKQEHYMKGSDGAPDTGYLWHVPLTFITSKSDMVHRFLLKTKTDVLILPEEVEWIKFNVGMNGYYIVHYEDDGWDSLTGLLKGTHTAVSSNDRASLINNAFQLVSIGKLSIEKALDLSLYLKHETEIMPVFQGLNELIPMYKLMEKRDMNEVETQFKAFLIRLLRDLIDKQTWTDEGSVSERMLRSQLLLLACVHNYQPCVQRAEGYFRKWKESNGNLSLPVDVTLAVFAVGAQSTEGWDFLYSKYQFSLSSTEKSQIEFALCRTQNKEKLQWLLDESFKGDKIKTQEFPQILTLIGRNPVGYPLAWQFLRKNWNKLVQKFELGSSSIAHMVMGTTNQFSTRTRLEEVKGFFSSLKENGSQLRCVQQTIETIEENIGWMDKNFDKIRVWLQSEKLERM
GSIS activator: GLuc luminescence reporter in INS-1E cells, primary screen for activators of glucose-dependent secretion of insulin; actives 0.61% (n = 370,000); activation, % at 16.6 µM; INS-1E GLuc reporter insulin secretion, 2-3 h;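 active = lowest replicate activation of at least 40%, so every replicate reaches that level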
PGC1a acetyl inh: inhibitors of PGC1a acetylation signal, primary screen, cell-based, U2OS, AlphaScreen, inhibitor mode; inhibition, % at 15.6 µM; actives 0.17% (n = 350,000); AlphaScreen anti-acetyl-lysine; with virally co-expressed GCN5 acetyltransferase;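 active = every replicate shows inhibition of at least 40%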
rRNA inh HTS: reduced GFP signal of wild-type E. coli, primary screen, bacterial rRNA inhibitor project, GFP/RFP fluorescence, OD600, single point | E. coli WT GFP vs humanized-ribosome RFP mutants, 24 h; stronger effect = lower value; DMSO median 0, no signal -100 | GFP signal change (wild-type ribosome), % (concentration not given with the values) | actives 1.6% (n = 350,000);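 active = significant combined selectivity score with lowered wild-type GFP, culture density cut under 30%, mutant RFP and density less affected; inactive = any of these conditions unmet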
DENV2 CPE: inhibitors of DENV2 cytopathic effect, primary screen, cell-based, plate reader, single concentration. AID 651640, 2012. actives 1.7% (n = 350,000). DENV2-infected cells, cytopathic effect rescue. CPE inhibition, % at 9.99 µM; in the data active = CPE inhibition above about 20%, passing the limit was not always enough; tested in BHK-21 cells
Hits are given with their value; i = inactive; ? = inconclusive; nt = no result given. A selection: hits, their analogues and other compounds. The true share with any hit is near 3.2%.

SMILES	CaV13 FRET inh	ERAP1 HTS inh	GSIS activator	PGC1a acetyl inh	rRNA inh HTS	DENV2 CPE
COC(=O)c1c(-c2ccc(SC)cc2)sc2ccccc12	i	i	i	i	i	74
C[C@H](CO)N1C[C@H](C)[C@H](CN(C)C)Oc2ncc(C#CC3CC3)cc2C1=O	nt	i	i	i	i	101.5
Cc1cc2nc(-c3ccc(Cl)cc3)c(Cc3ccsc3)n2c(C)c1Br	i	i	100.2	nt	i	i
Cc1cccc(N2CC(C(=O)Nc3ccc(S(=O)(=O)N4CCOCC4)cc3)CC2=O)c1C (stereo unspecified)	i	i	i	nt	i	i
Cc1ccc(S(=O)(=O)N(C)C[C@H]2Oc3cc(C#Cc4ccncc4)ccc3S(=O)(=O)N([C@@H](C)CO)C[C@@H]2C)cc1	nt	i	i	i	i	i
OCCNCCCCOc1cccc(Br)c1	i	i	i	nt	i	39
CCCCOc1ccc(SCCCN2CCOCC2)cc1	i	i	58	i	i	i
CO[C@H]1CN(C)C(=O)c2ccc(NC(=O)c3cc(C)on3)cc2OC[C@@H](C)N(C)C[C@@H]1C	nt	i	i	i	i	20.9
CC(=O)N(C)C[C@H]1Oc2ccc(NC(=O)NC(C)C)cc2CC(=O)N(C)C[C@@H]1C	nt	nt	i	nt	i	nt
CN(C)CC#Cc1cccc(-c2nc(C(=O)N[C@@H]3CCN(Cc4ccccc4)C3)cc3c2[C@H](CCO)N(S(=O)C(C)(C)C)C3)c1 (stereo partly specified)	nt	i	nt	i	nt	48
CC(NC(=O)c1ccccc1)C(=O)OCn1nnc2ccccc2c1=O (stereo unspecified)	i	i	i	nt	i	33.2
CC1=Nc2ccccc2N=C(NC(=O)CSC(=S)N2CCCCC2)C1c1ccccc1 (stereo unspecified)	i	i	i	nt	-21	i
CCOc1ccc(-c2c(=O)n(O)c3ccccc3[n+]2[O-])cc1	i	i	i	i	-20.1	i
C[C@@H]1CN([C@H](C)CO)S(=O)(=O)c2ccc(C#CCN(C)C)cc2O[C@H]1CN(C)Cc1ccccn1	nt	i	i	i	i	i
C[C@H]1CN([C@@H](C)CO)C(=O)c2cccc(NC(=O)C3CCCCC3)c2O[C@H]1CN(C)CC1CC1	nt	i	i	i	i	i
Cc1cccc(C)c1NC(=O)C(C1CC1)n1c(-c2ccc(=O)[nH]c2)nc2ccccc21 (stereo unspecified)	i	i	i	nt	i	i
Cc1ccccc1-n1ncc2c1CC(C)(C)CC2NC(=O)c1ccncc1 (stereo unspecified)	i	i	i	i	i	i
Cc1no[n+]([O-])c1COc1cccc(/C=N/Nc2nncn2N)c1	i	i	nt	50	i	i
O=C(CSc1ccc(-c2ccco2)nn1)NC1CCCCC1	i	i	i	i	i	i
CC(C)CC#Cc1ccc([C@@H]2[C@H]3CN(C(=O)c4cnccn4)CC(=O)N3[C@H]2CO)cc1	nt	i	i	i	i	?
CC(=O)Nc1nc(C)nc(-c2ccccc2OC(C)=O)n1	i	i	44.8	i	i	i
CC[C@H](C)[C@@H](C(=O)NCCCCCCCCCCC(=O)N1CCNCC1)n1cc(CCCCN=C(N)N)nn1	i	i	nt	i	i	?
COc1ccc(C(=O)Nc2ccc(Nc3ccccc3)cc2)cc1[N+](=O)[O-]	i	i	i	i	-15.2	39.8
O=[N+]([O-])c1ccc(COc2ccc(-c3[nH]ncc3-c3ccc(Cl)cc3)c(O)c2)cc1	i	nt	41	i	nt	nt
C[C@@H]1CN([C@H](C)CO)C(=O)Cc2cc(NC(=O)C3CC3)ccc2O[C@H]1CN(C)CC1CCCCC1	nt	i	i	i	i	i
O=[N+]([O-])c1ccccc1C=NNC(=S)NN=Cc1ccccc1[N+](=O)[O-]	i	i	i	i	-20	i
C[C@@H]1CCCCO[C@@H](CN(C)S(=O)(=O)c2cn(C)cn2)[C@@H](C)CN([C@@H](C)CO)C(=O)c2cc(NS(C)(=O)=O)ccc2O1	nt	i	i	i	i	i
